A short description of assay [1]: NCI Yeast Anticancer Drug Screen. Data for the rad50 strain (AID 155).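 Further: 0% = growth of vehicle-only cultures of the same strain.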 The settings on record: S. cerevisiae rad50 strain growth inhibition, hits give high values. An outline of the steps:
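A DNA repair-deficient yeast mutant serves as the test organism; compound-induced growth inhibition is calculated against vehicle-treated cells.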

The nature of assay [2]: NCI Yeast Anticancer Drug Screen. Data for the mec2-1 strain (AID 157). As to conditions: S. cerevisiae mec2-1 strain, hits give high values. The method in brief:
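Cells of the genetically defined mec2-1 yeast strain are incubated with test compound. Inhibition of growth is calculated against vehicle-treated controls.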

The nature of assay [3]: NCI Yeast Anticancer Drug Screen. Data for the sgs1 mgt1 strain (AID 161).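 Further: 0% = growth of cultures given vehicle only.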 The settings on record: S. cerevisiae sgs1 mgt1 strain, hits give high values. An outline of the steps: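 Mutant yeast exposed to compound; growth scored against vehicle-only wells.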
The nature of assay [4]: NCI Yeast Anticancer Drug Screen. Data for the cln2 rad14 strain (AID 165).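 Further: 0% = growth equal to vehicle treated cultures.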 As to conditions: S. cerevisiae cln2 rad14 strain, hits give high values. The method in brief: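 The screen exposed genetically defined yeast (cln2 rad14) to test compounds and scored growth inhibition relative to vehicle-treated controls.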
Assay [5] is described as follows: NCI Yeast Anticancer Drug Screen. Data for the bub3 strain (AID 167). The settings on record: S. cerevisiae bub3 mutant strain, hits give high values. An outline of the steps:
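Inhibition values come from growth of compound-treated mutant yeast normalised to vehicle-treated controls.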

Assay [6] in a line: NCI Yeast Anticancer Drug Screen. Data for the mlh1 rad18 strain (AID 175). As to conditions: S. cerevisiae mlh1 rad18 strain growth inhibition, hits give high values. An outline of the steps:
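Compound-treated yeast growth, normalised to vehicle controls. Strain bears defined DNA repair mutations.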

Where [7] appears, read: at 5.0 µM (retest, dose inferred, filed as 0.5).
[8] abbreviates: at 50.0 µM (retest, dose inferred, filed as 5.0).

Each structure is given as a SMILES string. Compounds without any hit were thinned out: in the full panel of roughly 79,000, 15% have a hit. Values without a mark were called inactive. Active and inactive are the calls of the source. No stated cut-off is given here; in the data, active means growth inhibition above about 70%; inactive means the rest.

Regarding `CCCCCCC1CC(=O)C1(Cl)Cl` (configuration not stated), the growth inhibition in assay [1] (setting [7]) was -9%; in assay [1] (setting [8]) it was 100% (active); in assay [1] (at 50.0 µM), 89.1% (active); in assay [2] (setting [7]), -16%; in assay [2] (setting [8]) it was 100% (active); in assay [2] (at 50.0 µM), 93.3% (active). Also, the growth inhibition in assay [3] (setting [7]) is -17%; in assay [3] (setting [8]) it was 100% (active); in assay [3] (at 50.0 µM) it was 90.1% (active); in assay [4] (setting [7]), -4%; in assay [4] (setting [8]) it was 100% (active); in assay [4] (at 50.0 µM), 92.5% (active). The growth inhibition in assay [5] (setting [7]) is -32%; in assay [5] (setting [8]), 100% (active); in assay [5] (at 50.0 µM), 92% (active); in assay [6] (setting [7]), 12%; in assay [6] (setting [8]), 100% (active); in assay [6] (at 50.0 µM) it was 86.2% (active).

`O=C(O)C(=O)Cc1ccc(O)cc1`: the growth inhibition is -18% in assay [1] (setting [7]); -30% in assay [1] (setting [8]); 68.2% in assay [1] (at 50.0 µM); -20% in assay [2] (setting [7]); -25% in assay [2] (setting [8]); 12.7% in assay [2] (at 50.0 µM). The growth inhibition is -10% in assay [3] (setting [7]); -26% in assay [3] (setting [8]); 57% in assay [3] (at 50.0 µM); -5% in assay [4] (setting [7]); 7% in assay [4] (setting [8]); 49.1% in assay [4] (at 50.0 µM). For the same molecule, the growth inhibition in assay [5] (setting [7]) was -24%; in assay [5] (setting [8]) it was -20%; in assay [5] (at 50.0 µM), 70.7% (active); in assay [6] (setting [7]), -48%; in assay [6] (setting [8]), -69%; in assay [6] (at 50.0 µM), 61%.

In the case of `N#CC(Cl)CS(=O)(=O)c1ccccc1` (configuration not stated), the growth inhibition in assay [1] (setting [7]) is 81% (active); in assay [1] (setting [8]), 100% (active); in assay [1] (at 50.0 µM), 99.5% (active); in assay [2] (setting [7]), 96% (active); in assay [2] (setting [8]) it was 100% (active); in assay [2] (at 50.0 µM) it was 99.5% (active). In addition, the growth inhibition is 31% in assay [3] (setting [7]); 99% (active) in assay [3] (setting [8]); 99.5% (active) in assay [3] (at 50.0 µM); 49% in assay [4] (setting [7]); 99% (active) in assay [4] (setting [8]); 99.2% (active) in assay [4] (at 50.0 µM). The growth inhibition in assay [5] (setting [7]) is 95% (active); in assay [5] (setting [8]), 100% (active); in assay [5] (at 50.0 µM), 95.2% (active); in assay [6] (setting [7]), 88% (active); in assay [6] (setting [8]), 100% (active); in assay [6] (at 50.0 µM), 99.5% (active).

As to `Clc1ccccc1/C=C/c1nccc2ccccc12`, the growth inhibition was 15% in assay [1] (setting [7]); 98% (active) in assay [1] (setting [8]); 94.1% (active) in assay [1] (at 50.0 µM); -1% in assay [2] (setting [7]); 99% (active) in assay [2] (setting [8]); 60.2% in assay [2] (at 50.0 µM). The growth inhibition was 18% in assay [3] (setting [7]); 98% (active) in assay [3] (setting [8]); 72.3% (active) in assay [3] (at 50.0 µM); 15% in assay [4] (setting [7]); 98% (active) in assay [4] (setting [8]); 15.1% in assay [4] (at 50.0 µM). The growth inhibition is 64% in assay [5] (setting [7]); 99% (active) in assay [5] (setting [8]); 88.5% (active) in assay [5] (at 50.0 µM); 1% in assay [6] (setting [7]); 98% (active) in assay [6] (setting [8]); 94.2% (active) in assay [6] (at 50.0 µM).

`CC1COC(=O)O1` (configuration not stated): the growth inhibition in assay [1] (setting [7]) was -31%; in assay [1] (setting [8]), -1%; in assay [1] (at 50.0 µM), -4.85%; in assay [2] (setting [7]), -3%; in assay [2] (setting [8]), -2%; in assay [2] (at 50.0 µM) it was -2.35%. Also, the growth inhibition in assay [3] (setting [7]) is 6%; in assay [3] (setting [8]) it was 6%; in assay [3] (at 50.0 µM), 6%; in assay [4] (setting [7]), 6%; in assay [4] (setting [8]) it was 2%; in assay [4] (at 50.0 µM), 15.2%. Moreover, the growth inhibition was 3% in assay [5] (setting [7]); 4% in assay [5] (setting [8]); -2% in assay [5] (at 50.0 µM); 7% in assay [6] (setting [7]); 18% in assay [6] (setting [8]); 15.8% in assay [6] (at 50.0 µM).

`CCOC(=O)C(C#N)NC(C)=O` (configuration not stated): the growth inhibition in assay [1] (setting [7]) was 3%; in assay [1] (setting [8]), 1%; in assay [1] (at 50.0 µM), 68%; in assay [2] (setting [7]) it was 0%; in assay [2] (setting [8]) it was 1%; in assay [2] (at 50.0 µM), 49.3%. For the same molecule, the growth inhibition in assay [3] (setting [7]) is 0%; in assay [3] (setting [8]), 1%; in assay [3] (at 50.0 µM), 75.4% (active); in assay [4] (setting [7]) it was -1%; in assay [4] (setting [8]) it was 0%; in assay [4] (at 50.0 µM), 3.05%. The growth inhibition in assay [5] (setting [7]) was 0%; in assay [5] (setting [8]) it was -5%; in assay [5] (at 50.0 µM), 69%; in assay [6] (setting [7]), 3%; in assay [6] (setting [8]), 3%; in assay [6] (at 50.0 µM), 57.8%.

Take `O=C(O)C1(Cc2ccc3c(c2)CCC3)Cc2ccccc2C1=O` (configuration not stated): the growth inhibition in assay [1] (setting [7]) was 9%; in assay [1] (setting [8]), 9%; in assay [1] (at 50.0 µM), 89.9% (active); in assay [2] (setting [7]), -6%; in assay [2] (setting [8]), -6%; in assay [2] (at 50.0 µM), 92.4% (active). For the same molecule, the growth inhibition in assay [3] (setting [7]) is 3%; in assay [3] (setting [8]), 3%; in assay [3] (at 50.0 µM) it was 87.5% (active); in assay [4] (setting [7]), 3%; in assay [4] (setting [8]) it was 3%; in assay [4] (at 50.0 µM) it was 88.2% (active). For the same molecule, the growth inhibition in assay [5] (setting [7]) is -7%; in assay [5] (setting [8]), -7%; in assay [5] (at 50.0 µM), 90.2% (active); in assay [6] (setting [7]), 1%; in assay [6] (setting [8]) it was 1%; in assay [6] (at 50.0 µM) it was 87% (active).

Turning to `O=C(OC12CCCCC1CCCC2)c1ccc([N+](=O)[O-])cc1` (configuration not stated), the growth inhibition in assay [1] (setting [7]) was 28%; in assay [1] (setting [8]) it was 98% (active); in assay [1] (at 50.0 µM) it was 98% (active); in assay [2] (setting [7]), 29%; in assay [2] (setting [8]) it was 99% (active); in assay [2] (at 50.0 µM), 99.5% (active). Moreover, the growth inhibition is 32% in assay [3] (setting [7]); 99% (active) in assay [3] (setting [8]); 99.1% (active) in assay [3] (at 50.0 µM); 11% in assay [4] (setting [7]); 99% (active) in assay [4] (setting [8]); 99.5% (active) in assay [4] (at 50.0 µM). The growth inhibition in assay [5] (setting [7]) was 33%; in assay [5] (setting [8]), 99% (active); in assay [5] (at 50.0 µM) it was 99.4% (active); in assay [6] (setting [7]) it was 44%; in assay [6] (setting [8]) it was 98% (active); in assay [6] (at 50.0 µM) it was 99.2% (active).

Consider `O=c1ccn(C2OC(COC(c3ccccc3)(c3ccccc3)c3ccccc3)C(O)C2O)c(=O)[nH]1` (configuration not stated), for which the growth inhibition in assay [1] (setting [7]) was 34%; in assay [1] (setting [8]), 98% (active); in assay [1] (at 50.0 µM) it was 90.8% (active); in assay [2] (setting [7]) it was 27%; in assay [2] (setting [8]), 99% (active); in assay [2] (at 50.0 µM) it was 92.9% (active). Besides, the growth inhibition was 25% in assay [3] (setting [7]); 99% (active) in assay [3] (setting [8]); 93.3% (active) in assay [3] (at 50.0 µM); 30% in assay [4] (setting [7]); 98% (active) in assay [4] (setting [8]); 92.4% (active) in assay [4] (at 50.0 µM). For the same molecule, the growth inhibition in assay [5] (setting [7]) was 38%; in assay [5] (setting [8]), 98% (active); in assay [5] (at 50.0 µM), 91.8% (active); in assay [6] (setting [7]), 31%; in assay [6] (setting [8]), 98% (active); in assay [6] (at 50.0 µM) it was 90.3% (active).

Values taken from PubChem BioAssay (NCI).
